# Source: PubChem BioAssay (EPA / NIEHS)
# More than one record can exist for a structure, and the calls need not agree. Calls of active or inactive are those of the source. Rule for the calls: active = hit-call score of the fitted dose curve at least 0.9, where 1 is the maximum; inactive = score below 0.9.
# Assay: ATG_M_19_CIS: Attagene CIS-FACTORIAL HepG2 Assay for M19 Transcription Factor (Internal Marker) (AID 2282939)
# Conditions: HepG2 Attagene CIS-FACTORIAL M19 internal marker reporter; actives raise or lower the signal
# Method: ATG_CIS is a cell-based, multiplexed-readout assay that uses HepG2, a human liver cell line, with measurements taken at 24 hours after chemical dosing in a 24-well plate.ATG_M_19_CIS is one of 52 assay component(s) measured or calculated from the ATG_CIS assay. It is designed to make measurements of mRNA induction, a form of inducible reporter, as detected with fluorescence intensity signals by Reverse transcription polymerase chain reaction (RT-PCR) and Capillary electrophoresis technology.Data from the assay component ATG_M_19_CIS was analyzed into 1 assay endpoint. This assay endpoint, ATG_M_19_CIS, was analyzed with bidirectional fitting relative to DMSO as the negative control and baseline of activity. Using a type of inducible reporter, measures of mRNA for gain or loss-of-signal activity can be used to understand the background control at the transcription factor-level as they relate to the gene . Furthermore, this assay endpoint can be referred to as a secondary readout, because this assay has produced multiple assay endpoints where this one serves a background control function. To generalize the intended target to other relatable targets, this assay endpoint is annotated to the background measurement intended target family, where the subfamily is internal marker.
# Human liver HepG2 cells are transiently transfected with multiple reporter transcription units (MRTUs) in 6-well plates using FuGene 6 reagent (Roche; 3 ml FuGene/1 mg DNA). The MRTU constructs are regulated by a cis-regulating element (promoter). […] A major difference between the CIS and TRANS system is that in CIS activities of endogenous TFs are measured, whereas the TRANS assay evaluates changes in activities of exogenous, chimeric NR-Gal4 proteins. […] At the end of 24 hour incubation, total RNA was isolated using TriZol reagent (Invitrogen). The isolated RNA is then reverse-transcribed using oligo(dT) primer and Mo-MLV reverse transcriptase (Invitrogen) with DNAse I (Ambion) treatment for 30 min. The one-tenth of the produced cDNA was amplified by PCR using Taq DNA polymerase (Invitrogen) and two reporter sequence-specific primers. The PCR products were fluorescently labeled by primer extension with 6-arboxyfluorescein (6-FAM) 5'-labeled reporter sequence-specific primer (2 min at 95 C, 20 s at 68 C and 10 min at 72 C) and these products were digested with 5U of HpaI (New England Biolabs) for 2h at 37 C. The fragments were purified using Qiaquick PCR columns (Qiagen), analyzed on an ABI 3130xL genetic analyzer (Applied Biosystems) with peak positions identified by using a set of X-rhodamine (ROX)-labeled MapMarker1000 molecular weight standards (BioVentures). The raw capillary electrophoresis data was processed using Attagraph software (Attagene).
Structure (SMILES),outcome,AC50
Nc1ccc(N)c([N+](=O)[O-])c1,inactive,–
CCOC(=O)C=Cc1ccccc1,inactive,–
CCC(C)(C)C1CCC(OC)CC1 (stereo not given),inactive,–
CC(=O)CC(C)(C)C1CCCCC1,inactive,–
CC1=CC[C@@H](C(C)(C)O)CC1,inactive,–
CCC(C)C1CCCCC1=O (stereo not given),inactive,–
O=S1(=O)CC=CC1,inactive,–
CCC(C)COC(=O)CC(C)C (stereo not given),inactive,–
CC(=O)CC(=O)N(C)C,inactive,–
O=[N+]([O-])c1cc(N(CCO)CCO)ccc1NCCO,inactive,–
CC1=CC(O)CC(C)(C)C1 (stereo not given),inactive,–
CCCCCCCCCOS(=O)(=O)O,inactive,–
C=C(C)C(=O)OCCOCCOC(=O)C(=C)C,inactive,–
O=C(O)c1ccc(C(=O)O)c(C(=O)O)c1,inactive,–
Cc1cccc(C)c1,inactive,–
CC(C)COC(=O)c1ccccc1,inactive,–
COc1ccc2[nH]cc(CCNC(C)=O)c2c1,inactive,–
CCCCCCCOC(C)=O,inactive,–
CC(C)(CO)CO,inactive,–
CNC(=C[N+](=O)[O-])NCCSCc1ccc(CN(C)C)o1,inactive,–

Structure (SMILES),outcome,AC50
c1ccc(Cc2ccccc2)cc1,inactive,–
O=c1cc(-c2ccc(O)cc2)oc2cc(O)cc(O)c12,inactive,–
CC(CO)c1ccccc1 (stereo not given),inactive,–
CCC(=O)OC/C=C(\C)CCC=C(C)C,inactive,–
OCC=Cc1ccccc1,inactive,–
N=C1N=C(N)c2ccccc21,inactive,–
CCOC(=O)C(=O)OCC,inactive,–
C=C(C)C(=O)OCCC[Si](OC)(OC)OC,inactive,–
CC(O)CN (stereo not given),inactive,–
CN(C)CCC=C1c2ccccc2CCc2ccccc21,inactive,–
C#C[C@]1(O)CC[C@H]2[C@@H]3CCc4cc(O)ccc4[C@H]3CC[C@@]21C,inactive,171 µM (active)
O=C1OCc2ccccc21,inactive,–
CC(=O)OC/C=C(C)/C=C/C=C(C)/C=C/C1=C(C)CCCC1(C)C,inactive,–
CCc1cccc(O)c1,inactive,–
CC1=CC(C)C(C=O)C(C)C1 (stereo not given) (tested in a mixture with another compound),inactive,–
CC(=N[Si](C)(C)C)O[Si](C)(C)C,inactive,–
CC(=O)OCC=C(C)CCC=C(C)CCC=C(C)C,–,183 µM (active)
CC(=O)c1ccc(O)cc1,inactive,–
C=C(C)C(=O)OCCC(C)OC(=O)C(=C)C (stereo not given),inactive,–
